Only some compounds are listed: those with a hit (about 9% of all), similar ones and a draw of the others.
HP1b chromo inh – inhibitors of HP1-beta chromodomain binding to methylated histone tails; Potency, µM (top dose mostly 114 µM), for the others: at the highest dose activity change, negative = inhibition, usual class: inhibitors; actives 0.56% (n = 390,000); AlphaScreen HP1-beta / biotin-H3K9me3 peptide binding; AID 540317; P83916; also: nearly all actives have a fitted effect of over 70% in size
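AlphaScreen: HP1-beta (50 nM) preformed 30 min with biotin-H3(1-18)K9me3 peptide (50 nM) in PBS pH 7.4, 0.01% Tween-20. Compound added for 30 min at RT, then streptavidin donor/nickel chelate acceptor beads (10 ug/mL) for 30 min.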
G9a inh – blocks human histone lysine methyltransferase G9a | G9a H3K9 monomethylation, AlphaScreen, 2 h | AID 504332 | actives 8.8% (n = 350,000) | Potency, µM (series often up to 102 µM), for inactives: at the highest dose activity, negative = inhibition, usual class: inhibitors; also: % is scaled to controls: 0 for no effect and ±100 for the full control effect; nearly all actives have a fitted effect of over 75% in size
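Methyltransferase reactions run at room temperature for 2 h (20 nM enzyme, 500 nM biotin-H3K9 peptide, 20 uM SAM) after a 15 min compound preincubation; product detected by AlphaScreen beads and anti-H3K9me1 antibody.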
BAZ2B inh – BAZ2B (human) inhibition | actives 4.4% (n = 360,000) | AlphaScreen BAZ2B-H3K14Ac peptide displacement | Potency, µM (titrated, usually from 114 µM), for the others: top-dose activity change, negative = inhibition, actives largely listed as inhibitors; also: % is scaled to controls: 0 for no effect and ±100 for the full control effect; nearly all actives have a fitted effect of over 60% in size
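Complex of BAZ2B and biotin-H3K14Ac (50 nM apiece) forms over 30 min at RT, then faces library compounds up to 110 uM for another 30 min; AlphaScreen beads added, 20 min dark incubation, luminescence read.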
PLK1 PBD block – blocks phosphopeptide binding to human PLK1 polo-box domain. Plk1 PBD binding of FITC phosphopeptide, fluorescence polarization. actives 2.8% (n = 360,000). P53350. Potency, µM, for inactives: max response, negative = inhibition, actives largely listed as inhibitors; also: series mostly up to about 57 µM; % is scaled to controls: 0 for no effect and ±100 for the full control effect; nearly all actives have a fitted effect of over 65% in size
12-LOX inh – ALOX12 (human) lipoxygenase inhibition; actives 1.1% (n = 580,000); AID 1671190; Potency, µM (top dose mostly 108 µM), without a hit: at the highest dose activity change, negative = inhibition, usual class: inhibitors; purified 12hLO, xylenol orange hydroperoxide absorbance; also: % is scaled to controls: 0 for no effect and ±100 for the full control effect
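Hydroperoxide product was detected by ferrous iron/xylenol orange as the 573 to 405 nm absorbance ratio. Arachidonic acid at 40 uM (final) was turned over for 30 min at room temperature by 150 nM human 12hLO, pH 7.0 Hepes buffer, after 15 min compound preincubation.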
JMJD2A Tudor inh – inhibitors of human JMJD2A Tudor domain. AID 504339. actives 4.4% (n = 390,000). AlphaScreen JMJD2A-Tudor / H3K4me3 peptide binding. Potency, µM (series often up to 114 µM), for the others: at the highest dose activity change, negative = inhibition, usual class: inhibitors. O75164; also: % is scaled to controls: 0 for no effect and ±100 for the full control effect; nearly all actives have a fitted effect of over 50% in size
Starred values were filed as active, the others as inactive; [ ] = dose if it differs, or a comment. Calls follow the shape of the dose curve; as a rule, active = well fitted curve in the direction sought with a large enough effect; inconclusive = small, poorly fitted or top-dose-only effect, or another doubt; inactive = no such curve, though single readings can be large; an effect the other way counts as inactive or inconclusive. Potency is read from the fitted curve at half-maximal effect.

What do the screens show for `COc1cccc(-c2nc(N3CCCC3)c3ccccc3n2)c1O`?
HP1b chromo inh: -9%; BAZ2B inh: inconclusive; PLK1 PBD block: -2%; 12-LOX inh: -12%; JMJD2A Tudor inh: inconclusive

How did CCS(=O)(=O)C1=NSC2=NC(=O)/C(=C\c3ccc(OC(=O)c4ccco4)c(OC)c3)C(=N)N21 do in these assays?
HP1b chromo inh: 2%; G9a inh: inconclusive; BAZ2B inh: -39%; PLK1 PBD block: inconclusive; 12-LOX inh: inconclusive; JMJD2A Tudor inh: -35%

How did COc1ccc(C(=O)Nc2n[nH]c(-c3ccncc3)n2)cc1 do in these assays?
HP1b chromo inh: 3%; BAZ2B inh: inconclusive; PLK1 PBD block: -8%; 12-LOX inh: 24%; JMJD2A Tudor inh: -20%

Results for COCCNC(=O)CCC[C@@H]1[C@H]2CCCN3CCC[C@@H](CN1Cc1ccccc1)[C@@H]23 ?
12-LOX inh: 32%

How did COc1cccc(C(=O)Nc2cccc(NC(=O)c3ccccc3Cl)c2)c1 do in these assays?
HP1b chromo inh: -6%; G9a inh: -5%; BAZ2B inh: -7%; PLK1 PBD block: -4%; 12-LOX inh: 8%; JMJD2A Tudor inh: -19%

How did CCc1ccc(CNC(=O)CCN2C(=O)COc3ccccc32)cc1 do in these assays?
HP1b chromo inh: 0%; G9a inh: -3%[59 µM]; BAZ2B inh: 2%; 12-LOX inh: -15%; JMJD2A Tudor inh: -15%

How did CCOC(=O)c1sc(N2C(=O)C(O)=C(C(=O)c3ccco3)C2c2cccc([N+](=O)[O-])c2)nc1C (stereo not given) do in these assays?
HP1b chromo inh: -3%; G9a inh: 45µM*; BAZ2B inh: inconclusive; PLK1 PBD block: 30µM*; 12-LOX inh: 45µM*; JMJD2A Tudor inh: inconclusive

What do the screens show for `COc1ccc(N2Cc3ccc(C(=O)N/N=C\c4ccc(O)cc4O)cc3C2)cc1`?
G9a inh: 28µM*; BAZ2B inh: inconclusive

How did CC1CCc2[nH]c3ccc(C(=O)N4CCCC(C(F)(F)F)C4)cc3c2C1 (stereo not given) do in these assays?
HP1b chromo inh: -4%; G9a inh: 35µM*; BAZ2B inh: 32µM*; PLK1 PBD block: -3%; 12-LOX inh: 13%; JMJD2A Tudor inh: inconclusive

How did O=C(CSc1ccc(-c2ccco2)nn1)Nc1ccccc1F do in these assays?
HP1b chromo inh: 27%; G9a inh: 40µM*; BAZ2B inh: -16%; PLK1 PBD block: -14%; 12-LOX inh: 0%; JMJD2A Tudor inh: -5%

How did Cc1ccc(S(=O)(=O)c2nc(-c3cccs3)oc2SCC(=O)Nc2cc(C)cc(C)c2)cc1 do in these assays?
HP1b chromo inh: 8%; G9a inh: inconclusive; BAZ2B inh: -15%; 12-LOX inh: -13%; JMJD2A Tudor inh: -24%

Results for CCN(CC)S(=O)(=O)c1cccc(NC(=O)COC(=O)/C=C/c2ccco2)c1 ?
HP1b chromo inh: 5%; G9a inh: 16µM*; BAZ2B inh: 50µM*; PLK1 PBD block: -6%; 12-LOX inh: inconclusive; JMJD2A Tudor inh: -15%

Results for Cc1[nH]n(-c2ccccc2)c(=O)c1N=Nc1ccc2c(c1)OCO2 ?
HP1b chromo inh: -4%; G9a inh: 3.2µM*; BAZ2B inh: 1.8µM*; PLK1 PBD block: -1%; 12-LOX inh: 15%; JMJD2A Tudor inh: inconclusive

How did Cc1cc(=O)[nH]c(SCC(=O)Nc2ccnc3ccccc23)n1 do in these assays?
HP1b chromo inh: 7%; G9a inh: inconclusive; BAZ2B inh: -9%; PLK1 PBD block: -5%; 12-LOX inh: -23%; JMJD2A Tudor inh: -7%

Results for Cc1ccc(CNC(=O)c2cn(C3CCCC3)c(=O)c3c2c2ccccc2n3C)o1 ?
G9a inh: 11µM*; BAZ2B inh: 56µM*

What do the screens show for `COc1ccc(-n2cnc3cc(N)ccc32)cc1`?
HP1b chromo inh: 10%; G9a inh: inconclusive; BAZ2B inh: -28%; PLK1 PBD block: 0%; 12-LOX inh: 3%; JMJD2A Tudor inh: -18%

What do the screens show for `CCCC(c1nnnn1CS(=O)(=O)c1ccc(C)cc1)N1CCN(c2ccccc2)CC1` (stereo not given)?
HP1b chromo inh: 21%; G9a inh: 1%[12.7 µM]; BAZ2B inh: -1%; PLK1 PBD block: -2%; 12-LOX inh: inconclusive; JMJD2A Tudor inh: -17%

What do the screens show for `CC(C)C[C@@H](CNCC(=O)[C@H](Cc1c[nH]c2ccccc12)NC(=O)c1[nH]cnc1C(=O)N[C@@H](C)CN)NC(=O)c1nc[nH]c1C(=O)N[C@@H](CC(=O)O)C(=O)O`?
HP1b chromo inh: 22%; PLK1 PBD block: 27µM*; 12-LOX inh: -11%; JMJD2A Tudor inh: 20µM*

Results for COc1cc(C(c2c(C)[nH][nH]c2=O)c2c(C)[nH][nH]c2=O)ccc1OC(C)C ?
HP1b chromo inh: 37%; G9a inh: -42%; BAZ2B inh: inconclusive; PLK1 PBD block: inconclusive; 12-LOX inh: 13%; JMJD2A Tudor inh: -6%

Results for COc1ccc(OC)c(/C(C)=N/Nc2ccc(C(=O)O)cc2)c1 ?
HP1b chromo inh: 27%; G9a inh: 14µM*; BAZ2B inh: -22%; PLK1 PBD block: -1%; 12-LOX inh: -20%; JMJD2A Tudor inh: -7%

How did O=C1CCCC(=O)N1c1ccc(O)cc1 do in these assays?
HP1b chromo inh: 6%; G9a inh: 25%; BAZ2B inh: -21%; PLK1 PBD block: inconclusive; 12-LOX inh: 0%; JMJD2A Tudor inh: -13%

Results for COc1ccc(NC(=O)c2cn(C)c(=O)c3cc(OC)c(OC)cc23)c(OC)c1 ?
HP1b chromo inh: 17%; G9a inh: 3%; BAZ2B inh: 2%; PLK1 PBD block: 0%; 12-LOX inh: 0%; JMJD2A Tudor inh: -9%

Results for COc1cccc(NC(=O)CCCn2c(=O)c3cccn3c3cccnc32)c1 ?
HP1b chromo inh: 8%; G9a inh: -9%[59 µM]; BAZ2B inh: -15%; 12-LOX inh: -18%; JMJD2A Tudor inh: -20%

How did Nc1ccc(CSc2ccccc2)cc1 do in these assays?
HP1b chromo inh: -4%[57 µM]; PLK1 PBD block: -1%; 12-LOX inh: -9%; JMJD2A Tudor inh: -31%

Results for O=S(=O)(c1cc(F)ccc1F)N1CCN(Cc2cccc3cccnc23)CC1 ?
12-LOX inh: 16µM*

Results for Fc1ccc(NC(=S)Nc2cccc3cnccc23)cc1 ?
HP1b chromo inh: -12%; G9a inh: 35µM*; BAZ2B inh: -36%; PLK1 PBD block: inconclusive; 12-LOX inh: -12%; JMJD2A Tudor inh: -14%

Results for Cc1cc(C)c2nc(N3C(=O)C(O)=C(C(=O)c4ccco4)C3c3cccc(O)c3)sc2c1 (stereo not given) ?
HP1b chromo inh: -9%; G9a inh: -48%[2.33 µM]; BAZ2B inh: inconclusive; PLK1 PBD block: 27µM*; 12-LOX inh: 25µM*; JMJD2A Tudor inh: inconclusive

How did CC(N)c1ccc(O)cc1 (stereo not given) do in these assays?
12-LOX inh: -59%

Results for CCc1cc2c(NCCO)ncnc2s1 ?
HP1b chromo inh: 24%; BAZ2B inh: 3%; PLK1 PBD block: 2%; 12-LOX inh: 24%; JMJD2A Tudor inh: 15%

How did Cc1cc2nc3c(=O)n(CCc4ccccc4)c(=O)[nH]c3nc2cc1N do in these assays?
HP1b chromo inh: 14%; G9a inh: -4%; BAZ2B inh: -12%; PLK1 PBD block: 2.7µM*; 12-LOX inh: inconclusive; JMJD2A Tudor inh: -19%

What do the screens show for `CCOC(=O)c1cccc(NC(=O)CN2CCN(c3ccc(OC)cc3)CC2)c1`?
HP1b chromo inh: -24%; G9a inh: 56µM*; BAZ2B inh: inconclusive; PLK1 PBD block: 4%; 12-LOX inh: -54%; JMJD2A Tudor inh: inconclusive

Screening data deposited in PubChem by National Center for Advancing Translational Sciences (NCATS).
